Laboratory results as given in PubChem BioAssay (NCATS).
Inconclusive results are not listed. Unmarked numbers belong to inactive results. Calls of active or inactive are those of the source. Calls follow the shape of the dose curve; as a rule, active = well fitted inhibition curve with a large enough effect; inconclusive = small, poorly fitted or top-dose-only effect; inactive = flat fitted curve, though single readings scatter.

test system: CP286; test: qHTS profiling for inhibitors of Plasmodium falciparum proliferation (AID 504749); also: nearly all actives have a fitted effect of over 60% in size;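 as to activity, negative = inhibition: 0% = DMSO vehicle and full inhibition = artemisinin control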; conditions: P. falciparum in erythrocytes, SYBR Green DNA, 72 h; series mostly up to 28.7 µM; activity, negative = inhibition: at the top concentration
Outline: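 SYBR Green fluorescence of parasite DNA, read after lysis and overnight dark incubation, measured growth over 72 h in erythrocyte culture at 0.3% parasitemia and 2.5% hematocrit. Data normalised to DMSO and 0.29 uM artemisinin, with plate-drift correction.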
Potency is read from the fitted curve at half-maximal effect.

SMILES | activity, negative = inhibition [%] | Potency
CCCCCCCC/C=C\CCCCCCCC(=O)O | 0.949 | –
COC(F)(F)C(Cl)Cl | -0.296 | –
Nc1ncnc2c1ncn2[C@@H]1O[C@H](COP(=O)(O)OP(=O)(O)OP(=O)(O)O)[C@@H](O)[C@H]1O | 0.267 | –
Nc1c(N=Nc2ccc(-c3ccc(N=Nc4cc(S(=O)(=O)O)c5ccccc5c4N)cc3)cc2)cc(S(=O)(=O)O)c2ccccc12 | -2.48 | –
C#CCOc1ccc2c(C)cc(=O)oc2c1 | -5.93 | –
CC(O)CO (stereo not given) | 0.326 | –
COc1ccc2c3c1O[C@H]1C[C@@H](O)C=C[C@@]31CCN(C)C2 | 0.0293 | –
O=S(=O)(O)O | -7.04 | –
CCCCCCCCCCCCCCCC(=O)OCC(COC(=O)CCCCCCCCCCCCCCC)OC(=O)CCCCCCCCCCCCCCC | 0.861 | –
O=C(O)CN(CCN(CC(=O)O)CC(=O)O)CC(=O)O | -0.128 | –
CCCCCCC(O)C/C=C/CCCCCCCC(=O)O (stereo not given) | 0.136 | –
C=CCSSSCC=C | -1.17 | –
CCC(=O)NCCC1CCc2ccc3c(c21)CCO3 (stereo not given) | 0.722 | –
C[C@@H]1CCC2[C@@H](C)[C@@H](O)O[C@@H]3O[C@@]4(C)CC[C@@H]1[C@@]23OO4 (stereo not given in full) | – | 2.5 nM (active)
CCCCC/C=C\C/C=C\CCCCCCCC(=O)O | -0.155 | –
CCCC(=O)O[C@]1(C(=O)CCl)[C@H](C)C[C@@H]2[C@H]3CCC4=CC(=O)C=C[C@]4(C)[C@@]3(F)C(=O)C[C@@]21C | – | 2820 nM (active)
CCOc1ccc(N=Nc2ccc(N)cc2N)cc1 | -10.9 | –
NC(=O)c1ncn(C2OC(CO)C(O)C2O)n1 (stereo not given) | -13 | –
COCC(=O)Nc1cc(Sc2ccccc2)ccc1N=C(NC(=O)OC)NC(=O)OC | -0.706 | –
CC1=C(/C=C/C(C)=C/C=C/C(C)=C/C=C/C=C(C)/C=C/C=C(C)/C=C/C2=C(C)CCCC2(C)C)C(C)(C)CCC1 | 0.474 | –
Cc1ccccc1OCC(O)CNCCOc1ccc(C(N)=O)cc1 (stereo not given) | 1.19 | –
CCCCCCCC(=O)O | -0.589 | –
CC1=CCC(C(C)(C)O)CC1 (stereo not given) | 0.889 | –
CC(NNC(=O)c1ccccc1)c1ccccc1 (stereo not given) | 1.08 | –
CCOc1ccc2c(c1)C(C)=CC(C)(C)N2 | -23.4 | –
CO[C@H]1C[C@@H]2CC[C@@H](C)[C@@](O)(O2)C(=O)C(=O)N2CCCC[C@H]2C(=O)O[C@H]([C@H](C)C[C@@H]2CC[C@@H](OCCO)[C@H](OC)C2)CC(=O)[C@H](C)/C=C(\C)[C@@H](O)[C@@H](OC)C(=O)[C@H](C)C[C@H](C)/C=C/C=C/C=C/1C | – | 3160 nM (active)
COC(=O)CCC(=O)CN | 0.474 | –
Cc1ccccc1 | -0.208 | –
CCCCC(C)(O)C/C=C/[C@H]1[C@H](O)CC(=O)[C@@H]1CCCCCCC(=O)OC (stereo not given in full) | -0.475 | –
O=C(O)c1cc(O)c2c(c1)[O][Bi][O]2 | -0.178 | –
